# CYP2C19 act – cytochrome P450 2C19 (human) activation; P33261; recombinant CYP2C19, luciferin-H EGE luminescence; stronger effect = higher value; 0 = fully inhibited enzyme, 1 = untreated enzyme; activation factor at 5 µM; 96,000 tested, under 10 active;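 active means activation factor of at least 2 at 5 µM in the primary screen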;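 further: 0 = wells with 2.5 mM tranylcypromine and 1 = vehicle-only wells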
# Target sequence (P33261 whole entry, looked up): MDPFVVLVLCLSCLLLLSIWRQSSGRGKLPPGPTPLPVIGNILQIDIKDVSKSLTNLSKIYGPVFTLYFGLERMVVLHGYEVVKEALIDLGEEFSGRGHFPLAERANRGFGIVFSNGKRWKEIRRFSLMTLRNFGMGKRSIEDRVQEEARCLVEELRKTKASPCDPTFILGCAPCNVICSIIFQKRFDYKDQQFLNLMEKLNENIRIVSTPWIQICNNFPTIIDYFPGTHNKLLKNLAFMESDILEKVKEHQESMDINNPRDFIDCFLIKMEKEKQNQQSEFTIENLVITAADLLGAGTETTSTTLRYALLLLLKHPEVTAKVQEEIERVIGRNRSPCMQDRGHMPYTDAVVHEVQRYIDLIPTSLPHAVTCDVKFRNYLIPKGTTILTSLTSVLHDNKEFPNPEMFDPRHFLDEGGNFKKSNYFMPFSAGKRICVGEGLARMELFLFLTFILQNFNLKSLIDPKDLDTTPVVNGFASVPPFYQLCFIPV
# CYP2C9 inhib – human CYP2C9 inhibition. P11712. CYP2C9 Supersomes, luciferin-H conversion, luminescence. inhibition, % at 5 µM. 96,000 tested, 20% active. AID 777;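 active means blocking of liver enzyme CYP2C9 beyond about 50% at 5 µM, limit read from the data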
# CYP2C19 inhib – human CYP2C19 inhibition. inhibition, % at 5 µM. 96,000 tested, 21% active. CYP2C19 Supersomes, luciferin-H EGE luminescence, 30 min;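 active means CYP2C19 inhibition above a set limit at 5 µM in the primary screen, cut at about 50% in these data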;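 further: plate controls were negative control wells for no effect and 2.5 mM tranylcypromine positive control for full effect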
# CYP2C9 act – activators of human CYP2C9 | 96,000 tested, 1.4% active | P11712 | AID 1024 | recombinant CYP2C9, luciferin-H conversion, luminescence; stronger effect = higher value; factor 1 = untreated enzyme, 0 = blocked | activation factor at 5 µM;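 active means activation factor of 2 or more for CYP2C9 at a 5 µM dose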;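 further: 0 = sulfaphenazole-blocked wells and 1 = vehicle-only wells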
# Measles CPE – protection of cells from measles virus | Measles virus-infected cells, CPE protection, absorbance | 140,000 tested, 1.5% active | AID 841 | protection (pct of control), % at 4 µM; in the data active means protection mostly above about 24%, no sharp cut-off; inactive means mostly below about 26%
# An asterisk follows results filed as active; . = no result given. Most compounds without a hit are left out; they make up all but 22% or so of the library.
SMILES,CYP2C19 act,CYP2C9 inhib,CYP2C19 inhib,CYP2C9 act,Measles CPE
CCc1ccc2oc(=O)cc(CN3CCOCC3)c2c1,0.4,29,65*,0.7,10
Cc1cccc(-c2cc3nc(C)cc(N4CC(C)CC(C)C4)n3n2)c1 (stereo unspecified),.,.,.,.,2
COc1ccc(OC)c(NC(=O)Cn2cnc3c(cnn3-c3ccccc3)c2=O)c1,.,.,.,.,8
Cc1cc(/C=C2\SC(=S)NC2=O)c(C)n1C,1,11,2,0.9,5
Cc1cc(C)c2nc(C(F)(F)F)nc(N3CCN(C(=O)c4ccco4)CC3)c2c1,0.8,-3,20,1,17
CCN(CC)S(=O)(=O)c1ccc(N2CCCC2)c(NS(=O)(=O)c2ccc(OC)cc2)c1,.,.,.,.,10
CCn1c(C2CC(=O)N(c3ccc(C)c(C)c3)C2)nc2ccccc21 (stereo unspecified),0.5,31,53*,0.7,.
CCOc1ccc(NC(=O)C2CCCCN2S(=O)(=O)c2ccccc2)cc1 (stereo unspecified),0.2,-5,75*,1,18
O=C(CN1C(=O)C2C3C=CC(C3)C2C1=O)NCCC1=CCCCC1 (stereo unspecified),0.5,15,51*,0.9,21
Cc1c(C(=O)c2ccc(Cl)c(Cl)c2)cnc2cc3c(cc12)OCO3,.,.,.,.,3
Cc1cccc(NC(=S)NC2CC3CCCC(C2)N3CC(C)C)c1C (stereo unspecified),.,.,.,.,3
CC(=O)NC1CC2CCCC(C1)N2CC(=O)N1CCCc2ccccc21 (stereo unspecified),.,.,.,.,7
O=S(=O)(c1ccc(Cl)cc1)N1CCN(c2ccc(N3CCOCC3)nn2)CC1,1.2,-8,-19,1.1,8
CCCc1nc(SCC(N)=O)[nH]c(=O)c1CC,1,-5,0,1.1,24
COCCn1c(C)cc(C(=O)CSc2nnc(C)s2)c1C,0.7,17,27,0.8,15
COC(=O)CN1C(=O)C(O)(CC(=O)c2ccccc2)c2ccccc21 (stereo unspecified),0.5,13,51*,0.9,7
CCOC(=O)C(Oc1ccc2c(-c3ccccc3)cc(=O)oc2c1)c1ccccc1 (stereo unspecified),.,.,.,.,21
COc1ccccc1C(=O)Nn1c(C2CCC2)nc2ccccc2c1=O,0.5,95*,54*,0.1,5
Cc1c(NC(=S)NC(=O)c2ccco2)c(=O)n(-c2ccccc2)n1C,.,.,.,.,14
O=C(CSc1nc(-c2ccc(F)cc2)cs1)N1CCN(C(=O)c2ccco2)CC1,0.2,-30,76*,1.3,15
CN(C)S(=O)(=O)N1CCN(C(=O)c2ccccc2)CC1,0.6,-2,44,1,10
CCN=C1S/C(=C\c2ccc(OC)c(OCC)c2)C(=O)N1CC,.,.,.,.,8
COC(=O)c1c(S(N)(=O)=O)c2ccccc2n1C,1,-59,0,1.6,4
Cc1cc(NC(=O)c2ccco2)ncc1NC(=O)CCc1ccccc1,0.8,49,23,0.5,5
CCn1c(SCC(=O)N(Cc2ccccc2)C2CCS(=O)(=O)C2)nc2ccccc2c1=O (stereo unspecified),0.2,95*,81*,0,2
SMILES,CYP2C19 act,CYP2C9 inhib,CYP2C19 inhib,CYP2C9 act,Measles CPE
O=S(=O)(c1cnc[nH]1)N1CCc2ccccc21,0,100*,98*,0,4
CCC(=O)c1ccccc1OCCCN1C(=O)NC(C)(C)C1=O,0.4,48,62*,0.5,3
CCN1CCN(C(c2cccs2)C(C)NS(=O)(=O)c2ccc(Br)cc2)CC1 (stereo unspecified),0,9,95*,0.9,3
COc1ccc(-c2cnc(NCc3cc4c(cc3[N+](=O)[O-])OCO4)n2C)cc1,.,.,.,.,8
Cc1ccc(NC(=S)NCc2cccs2)c(C)c1,0.3,16,73*,0.8,25
O=c1oc2ccccc2cc1-c1csc(Cc2nc(-c3ccc(Br)cc3)cs2)n1,0.4,70*,61*,0.3,16
O=C(O)C1C2C=CC(C2)C1C(=O)NC1CCN(Cc2ccccc2)CC1 (stereo unspecified),1,21,-2,0.8,10
Cc1nc(NC(=O)c2cc3c(C)nn(-c4ccccc4)c3s2)sc1C(=O)Nc1ccccc1,0.6,59*,38,0.4,5
Cn1c(=O)c(-c2cc(Br)ccc2N)nc2ccccc21,0.1,52*,93*,0.5,14
